Cycloheximide cs = affects cycloheximide protein synthesis inhibition readout, counter-screen; cell reporter, cycloheximide protein synthesis inhibition counterscreen; max response, %; 300,000 tested, 12% active; AID 2314; in the data active = max response mostly above about 13%, no sharp cut-off; inactive = mostly below about 14%; note: read at 38.3 µM for the half of the compounds with a filed dose
Giardia FBPA inh = blocks Giardia fructose-bisphosphate aldolase activity; 290,000 tested, 0.71% active; purified Giardia FBPA; AID 2451; Potency, µM (series often up to 59.6 µM), actives largely listed as inhibitors; A8B2U2; note: nearly all actives have a fitted effect of over 55% in size
Target sequence (A8B2U2 whole entry, looked up): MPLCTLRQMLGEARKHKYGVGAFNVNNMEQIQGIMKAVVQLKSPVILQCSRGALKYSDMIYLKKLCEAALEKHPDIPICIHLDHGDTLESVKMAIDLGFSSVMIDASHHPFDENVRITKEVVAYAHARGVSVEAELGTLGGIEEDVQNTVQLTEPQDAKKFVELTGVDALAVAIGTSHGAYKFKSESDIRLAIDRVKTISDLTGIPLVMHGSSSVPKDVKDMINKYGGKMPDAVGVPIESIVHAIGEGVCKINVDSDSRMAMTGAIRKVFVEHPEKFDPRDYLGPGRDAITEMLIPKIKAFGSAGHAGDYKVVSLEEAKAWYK
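40 nM FBPA preincubated 10 min at RT with compound (up to 57.5 uM final), then substrate plus GAPDH/TPI/NAD/arsenate coupling and diaphorase/resazurin added. Fluorescence read after 20 min at RT, 525/598 nm.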
Pf growth 96h = P. falciparum growth inhibition at 96 hour, primary screen for plastid delayed-death inhibitors | P. falciparum luciferase reporter growth, 96 h | Potency, µM (top dose mostly 28.7 µM), most hits filed as inhibitors | 320,000 tested, 6.9% active
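Cell-based qHTS: luciferase-tagged P. falciparum in erythrocytes (2% hematocrit, 0.05% parasitemia final) incubated with compounds for 96 hours, 37 C, 5% CO2; luciferase detection reagent then added and luminescence measured.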
Shiga toxin inh = blocks Shiga toxin action in Vero cells; inhibition, % at 38.7 µM; 290,000 tested, 9.2% active; Vero cells, Shiga toxin protein synthesis inhibition reporter; in the data active = inhibition mostly above about 28%, no sharp cut-off; inactive = mostly below about 43%
NS1 function inh = blocks influenza NS1 protein function | Potency, µM (series often up to 46.1 µM) | 270,000 tested, 0.4% active | AID 2326; calls by dose curve; note: actives are rising curves; nearly all actives have a fitted effect of over 50% in size
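Compounds were scored for reversing the slow growth caused by influenza A NS1 in S. cerevisiae, measured by optical density at 600 nm. Assay medium contained 2% galactose at pH 6.0; NS1-free yeast of the same strain were the positive control.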
Pf growth 48h = P. falciparum growth inhibition at 48 hours (one generation); P. falciparum luciferase growth in erythrocytes, 48 h; Potency, µM (doses to about 28.7 µM), hits mostly inhibitors; 310,000 tested, 5.9% active; AID 504832
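A one-generation exposure of luciferase-tagged malaria parasites in RPMI 1640/Albumax erythrocyte culture, 37 C and 5% CO2. Inhibition is inferred from decreased luminescence after adding detection reagent.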
Each line names hits and unclear results; the compound was inactive in the other large screens. The list is not random: actives were taken first. Their share in the collection is about 21%. Unless noted, calls come from the whole dose curve; as a rule, active = well fitted curve in the direction sought with a large enough effect; inconclusive = small, poorly fitted or top-dose-only effect, or another doubt; inactive = no such curve, though single readings can be large; an effect the other way counts as inactive or inconclusive.

O=C(Nc1cc2c(ccc3ccccc32)oc1=O)C1CCCCC1	none
CCC(=O)N1CCc2cc(Br)cc(S(=O)(=O)CCC(=O)NCc3ccco3)c21	Pf growth 48h 8.3µM (no result: Pf growth 96h)
CCOC(=O)C(CCc1ccccc1)NC1CCc2ccccc2N(CC(=O)O)C1=O (configuration not stated)	Pf growth 96h 12µM, Pf growth 48h 9.5µM (no result: NS1 function inh)
COc1ccccc1N(CC(=O)N(c1ccccc1)C(C)C)S(=O)(=O)c1cccs1	Pf growth 96h 9.3µM (no result: NS1 function inh)
COc1ccc(CC(=O)Nc2cc(Cl)ccc2O)cc1	Cycloheximide cs 11, Pf growth 96h inconclusive, Pf growth 48h inconclusive
COc1ccc(OC)c(N2C(=NC(=O)C3CCCCC3)SC3CS(=O)(=O)CC32)c1 (configuration not stated)	none
Cc1cc(NC(=O)C2COc3ccccc3O2)no1 (configuration not stated)	Cycloheximide cs 37, Shiga toxin inh 61
CN1CCC(OC(=O)COc2ccc(F)cc2)CC1	Pf growth 96h inconclusive (no result: NS1 function inh)
CC1(OC(=O)C2CCCC2)C(=O)C=C2C=C(c3ccsc3)N(c3cccc(C#N)c3)C=C2C1=O (configuration not stated)	none (no result: Cycloheximide cs, Pf growth 96h, Shiga toxin inh, NS1 function inh, Pf growth 48h)
Cc1ccccc1Nc1nc(N)nc(CSc2n[nH]c(N)n2)n1	none
O=C(CSc1nc2ccccc2s1)NCCOc1ccc(Cl)cc1	Pf growth 96h inconclusive
Cc1onc(-c2ccc(Cl)cc2)c1-c1ccnc(SCC(=O)Nc2ccc(C(C)C)cc2)n1	Pf growth 96h inconclusive, Pf growth 48h inconclusive
CSc1ccccc1NC(=O)c1ccc(N2CC3CC(C2)c2cccc(=O)n2C3)c(NC(=O)c2ccncc2)c1 (configuration not stated)	Pf growth 96h inconclusive, Pf growth 48h 9.28µM
CCOc1ccccc1NC(=O)c1nc(S(=O)(=O)Cc2ccccc2)ncc1Cl	Pf growth 96h inconclusive (no result: Giardia FBPA inh)
CS(=O)(=O)N1CCc2cc(C(=O)Nc3ccc(Cl)cc3)ccc21	Cycloheximide cs 16.8
COc1cc2c(C)nc3onc(-c4ccccc4)c3c2cc1OC	Giardia FBPA inh inconclusive (no result: Pf growth 96h)
CCc1c(C)[nH]n(-c2nc(-c3cccc([N+](=O)[O-])c3)cs2)c1=O	Cycloheximide cs 22, Shiga toxin inh 23
CC(C)(C)c1ccc(COn2c(=O)c(-c3ccco3)[n+]([O-])c3ccccc32)cc1	Cycloheximide cs 19 (no result: Pf growth 48h)
CN1CCN(CC(=O)N2CCn3c4c(c5cc(C6CCCCC6)ccc53)CCCC42)CC1 (configuration not stated)	Pf growth 96h inconclusive, Pf growth 48h 7.4µM
COC(=O)c1nc(NC(=O)C(C)C)n[nH]1	Pf growth 96h 5.9µM, Pf growth 48h inconclusive
O=C(NCCc1ccccc1)c1ccccc1NC(=O)C1CC=CCC1C(=O)O (configuration not stated)	Cycloheximide cs 61.3, Shiga toxin inh 69.8
CC(C)C(=O)Nc1nnc(SCC(=O)NC2CC2)s1	Pf growth 96h 5.2µM
COc1ccc2[nH]cc(/C=C/c3cc[n+](C)cc3)c2c1	Giardia FBPA inh inconclusive, Pf growth 96h 0.465µM, Pf growth 48h 1.04µM
Cc1cc(O)c(C(=O)Cc2csc(C)n2)c(O)c1	Cycloheximide cs 38.9, Pf growth 96h inconclusive, Shiga toxin inh 82.7, Pf growth 48h inconclusive
COc1ccc(C(=O)Nc2ccc3nc(N4CCOCC4)sc3c2)cc1OC	Pf growth 96h inconclusive (no result: Cycloheximide cs, Giardia FBPA inh, Shiga toxin inh, NS1 function inh)
Cn1c(SCC(=O)NCCc2ccccc2)ncc(C(=O)Nc2ccccc2)c1=O	none (no result: Cycloheximide cs, Giardia FBPA inh, Shiga toxin inh, NS1 function inh)
Cc1cccc(C(=O)OCc2cnc(Cl)s2)c1	Cycloheximide cs 11.0
CCc1ccc(NC(=O)c2noc(C(C)C)c2[N+](=O)[O-])cc1	Cycloheximide cs 48, Shiga toxin inh 151, Pf growth 48h inconclusive (no result: NS1 function inh)
O=C(Nc1ccc2c(c1)OCCO2)c1ccc(Cl)c(Cl)c1	Cycloheximide cs 45, Pf growth 96h inconclusive, Shiga toxin inh 84
CCCn1c(CN2CCN(C(=O)OCC)CC2)nc2c1c(=O)n(C)c(=O)n2C	none
O=C1CC(c2ccc3c(c2)OCCO3)Oc2ccc([N+](=O)[O-])cc21 (configuration not stated)	Cycloheximide cs 45.9, Shiga toxin inh 88.4
CC1(C)OC(=O)C(=CNc2ccccc2)C(=O)O1	none
COc1ccccc1C(=O)NCCC(=O)N1CC=C(c2ccccc2)CC1	Pf growth 96h inconclusive, Pf growth 48h 11.7µM (no result: Cycloheximide cs, Giardia FBPA inh, Shiga toxin inh, NS1 function inh)
CCCC(=O)Nc1nnc(SCC(=O)N2CCCCC2)s1	none
C/C(CCN1CCc2nc(-c3ccccc3)c(-c3ccccc3)cc2C1)=N\OC[C@@H](O)[C@@H]1O[C@@H]2OC(C)(C)O[C@@H]2[C@H]1O	none (no result: Cycloheximide cs, Pf growth 96h, Shiga toxin inh, NS1 function inh, Pf growth 48h)
Cc1ccccc1OCCNC(=O)/C=C/c1ccc([N+](=O)[O-])cc1	none
Cc1ccc(C(=O)N2CCC3(CC2)Oc2ccc(F)cc2C(=O)C32CC(c3ccccc3)=NO2)s1 (configuration not stated)	Pf growth 96h 10µM, Pf growth 48h inconclusive
CC(C)CNC(=S)N1CCC(NC(=O)c2ccco2)CC1	Pf growth 96h 11.7µM (no result: NS1 function inh)
COc1ccccc1-c1nc(C(=O)NCC2CCCO2)cc2c1[nH]c1ccccc12 (configuration not stated)	Pf growth 96h 8.28µM, Pf growth 48h 9.28µM
COc1ccc(CNc2oc(COc3ccccc3)nc2C#N)cc1	Cycloheximide cs 20.3, Pf growth 96h inconclusive, Shiga toxin inh 40.2
N#C/C(=C\Nc1ccccc1SC(F)(F)F)c1nc(-c2ccccc2)cs1	Pf growth 96h inconclusive, Pf growth 48h inconclusive
Cc1cc(C)n2c(Nc3ccc4c(c3)OCCO4)c(-c3ccccc3)nc2n1	Cycloheximide cs 46, Pf growth 96h inconclusive, Shiga toxin inh 52 (no result: Pf growth 48h)
Cc1cccc(CCNC(=O)Cc2ccc(NC3=NC4CS(=O)(=O)CC4S3)cc2)c1 (configuration not stated)	Pf growth 96h inconclusive
O=C(O)c1ccc2c(c1)C(=O)/C(=C/c1ccccc1)C2=O	none
Cc1cc(OCc2cc(C(=O)N(C)CCOc3ccccc3)no2)cc(C)c1Cl	none
O=C(c1cccs1)N1CCc2ccccc21	Cycloheximide cs 53.7, Shiga toxin inh 70.2
CCOc1ccc(Nc2nc(Nc3ccc(O)cc3)nc(C)c2[N+](=O)[O-])cc1	Pf growth 96h inconclusive
O=C(O)CC(NC(=O)CCc1ccccc1)c1ccc(Cl)cc1 (configuration not stated)	Pf growth 96h inconclusive
COc1ccc(S(=O)(=O)N2CCOCC2)cc1Cl	Pf growth 96h inconclusive (no result: Pf growth 48h)
O=C(Nc1ccccc1Cc1ccccc1)c1oc2ccccc2c1COc1ccccc1	Pf growth 96h 10µM, Pf growth 48h inconclusive
COc1ccccc1C(=O)N/N=C/c1ccc2c(c1)OCO2	Cycloheximide cs 35, Shiga toxin inh 89
Cc1ccc2c(CN3CCC(C)CC3)cc(=O)oc2c1C	Cycloheximide cs 54.9, Pf growth 96h inconclusive, Shiga toxin inh 123.1, Pf growth 48h inconclusive
CC(C)(C)OC(=O)N1CCC(CC2CC(c3ccccc3)=NO2)(C(=O)NCc2ccccc2)CC1 (configuration not stated)	Pf growth 96h inconclusive, Pf growth 48h 0.26µM (no result: Cycloheximide cs, Giardia FBPA inh, Shiga toxin inh, NS1 function inh)
O=P(c1ccccc1)(c1ccccc1)C(O)c1ccccn1 (configuration not stated)	Giardia FBPA inh inconclusive
CC1=C(C)CC(C(=O)NNC(=O)c2csc(C)c2C)C(C(=O)O)C1 (configuration not stated)	Cycloheximide cs 21, Shiga toxin inh 79
Cc1ccc(SCC(=O)Nc2cc([N+](=O)[O-])ccc2O)cc1	Cycloheximide cs 28, Shiga toxin inh 55
CC1CN=C(N(C(=O)Nc2ccccc2)c2ccc(S(=O)(=O)N3CCOCC3)cc2)S1 (configuration not stated)	Cycloheximide cs 18
O=C(Nc1ccnn1C1CCN(C(=O)c2cc(Cl)ccc2F)CC1)C1CCOC1 (configuration not stated)	Pf growth 96h inconclusive
